The campaign covered roughly 360,000 compounds. About 6,200 (1.7%) were called active. The sample holds actives, similar compounds and a random draw of the others, so the mix is not that of the screen. Values without a mark were called inactive.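 How the source made its calls: active means inhibition of at least 50% at 20 µM; inactive means the rest.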
Experiment: inhibition of PEG-3 promoter activity – cell-based, HeLa, luciferase luminescence, primary screen (AID 588405)
Conditions: HeLa PEG-Prom luciferase reporter, overnight, at 20 µM, stronger effect = higher value

Row | SMILES | inhibition
1 | C[C@H](NC(=O)CC[C@H]1O[C@@H](n2ccc(=O)[nH]c2=O)[C@H](O)[C@@H]1O)c1cccc2ccccc12 | 6.63%
2 | CSc1n[nH]c(=S)n1N | 12.2%
3 | c1ccc2c(c1)CSc1sccc1C2=C1CCNCC1 | 33.5%
4 | NC(=O)c1nsc(C(=O)N(CC(=O)NCc2ccc(F)cc2)Cc2ccco2)c1N | 17.3%
5 | CCCCc1ccc(S(=O)(=O)NC(=O)C2(C)CCN2C(=O)c2ccccc2)cc1 (stereo not given) | 0.57%
6 | Cc1ccc(NC(=O)O/N=C/c2cccc([N+](=O)[O-])c2)cc1 | -85.8%
7 | CNC(=O)c1ccsc1NC(=O)c1ccc(S(=O)(=O)N2CCc3ccccc32)cc1 | 50.7% (active)
8 | CCOC(=O)c1ccc(-c2ccc3ncnc(N(C)Cc4sccc4C)c3c2)o1 | 31.1%
9 | COC(=O)[C@H](CCSC)NC(=O)Nc1ccc(OC)cc1 | 10.2%
10 | CC[C@@H]1Cc2cc(O)ccc2C2=C1c1ccc(O)cc1C[C@H]2CC | 64.8% (active)
11 | COc1ccc(C(c2nnnn2C2CCCC2)N2CCN(C/C=C/c3ccccc3)CC2)cc1 (stereo not given) | -2%
12 | CCc1nc2ccc(C(=O)N(C)CCN(C)C)cn2c1N(CC)CCOC | -8.52%
13 | Cc1ccc(COc2ccc(C(=O)NN)cc2)cc1 | -58.5%
14 | O=C(Cc1ncc(C(F)(F)F)cc1Cl)Nc1cccc(Br)c1 | 3.22%
15 | COC(=O)c1cc(NC2c3ccccc3C(=O)N2c2ccc(Cl)cn2)cc(C(=O)OC)c1 (stereo not given) | -65.5%
16 | CCc1ccc2c(c1)NC(=O)C2(C)Cc1ccc(OC(F)(F)F)cc1 (stereo not given) | 32.7%
17 | CCOC(=O)C1=C(CN2CCc3ccccc32)NC(=O)NC1c1cccc([N+](=O)[O-])c1 (stereo not given) | 43.4%
18 | O=C(Nc1ccc(Cl)cc1)c1csc([C@H]2C[C@H](O)[C@@H](CO)O2)n1 | -232%
19 | O=C1C=CC(=O)N1c1ccc(N2CCCCC2)cc1 | 108% (active)
20 | O=C(NCC(O)c1nc2ccccc2[nH]1)c1ccc(Br)cc1 (stereo not given) | -5.63%
21 | CCOC(=O)C(=Cc1ccccc1)C(=O)c1ccccc1 | 103% (active)
22 | CC(=O)Nc1ccc(Nc2c3ccccc3nc3ccccc23)cc1 | 106% (active)
23 | Clc1cccc(-c2nc(NCC3CCCO3)c3ccccc3n2)c1 (stereo not given) | 17.2%

Row | SMILES | inhibition
24 | CCOC(=O)c1ccn(S(=O)(=O)c2ccc(C)cc2)c1-c1ccccc1 | -0.12%
25 | Cc1cc(Br)cn2c(Cc3ccsc3)c(-c3ccc(C#N)cc3)nc12 | -3.22%
26 | COc1cc(/C=C/c2ccc(/C=C/c3cc(OC)c(OC)c(OC)c3)cc2)cc(OC)c1OC | 61.8% (active)
27 | O=C(Nc1ccc(Cl)c(C(F)(F)F)c1)C1Cc2c(-c3ccccc3Oc3ccccc3)ccnc2O1 (stereo not given) | 26.9%
28 | COCCNC(=O)C1CCCN(Cc2ccccc2Cl)CC1 (stereo not given) | 5.2%
29 | COc1ccc(-c2cc(C(=O)N(C)Cc3ccc(OC)c(OC)c3OC)c3ccccc3n2)cc1OC | 50.1% (active)
30 | OCCC1CN(Cc2cccc(OC3CCCC3)c2)CCN1Cc1ccsc1 (stereo not given) | 18.8%
31 | CCCNC(=O)C1(C)CCCN(C(=O)c2oc3ccccc3c2C)C1 (stereo not given) | -3.03%
32 | Cc1cnc(C(=O)OCC(=O)Nc2ccc(Cl)cc2Cl)cn1 | -12%
33 | O=C(Nc1ccccc1)c1nnsc1S(=O)(=O)c1ccc(Cl)cc1 | 67.4% (active)
34 | CC(OC(=O)/C=C/c1ccccc1)C(=O)NC1CCCCC1C (stereo not given) | 6.61%
35 | CC(C)(C)C(=O)N(Cc1ccccc1)c1ccccn1 | -2.77%
36 | CCOCCC(=O)Nc1ccc2c(c1)c(=O)n(C)n2-c1ccc2ccccc2c1 | -14.8%
37 | O=C(O)CCN1C(=O)CC2(CCCCC2)C1=O | -1.96%
38 | O=c1cc(CN2CCCCCCC2)c2c(ccc3ccccc32)o1 | 9.42%
39 | Cc1ccc2nc(-c3ccccc3)c(CC3CCCCC3)n2c1 | -146%
40 | CCc1ccc(CNC(=O)C2CC(=O)N(CCc3ccc(C)cc3)C2)cc1 (stereo not given) | 7.77%
41 | Cc1ccc(/C=C(\C#N)C(=O)Nc2cccc3ncccc23)o1 | -27.1%
42 | Cc1cccc2nc(CSc3nc4[nH]ncc4c(=O)n3-c3cccc(Cl)c3)cc(=O)n12 | 38.6%
43 | Cc1nc2c(c(C)nn2-c2ccccc2)c(C)c1C | 21.8%
44 | CC1=C(C(=O)N2CCOCC2)CC(CC(=O)NCc2cccs2)C(=O)N1CCCN1CCCC1=O (stereo not given) | 0.54%
45 | O=C(Nc1cccc(NC(=O)c2ccccc2[N+](=O)[O-])c1)c1ccccc1Cl | -9.06%
46 | CN1OC[C@@H]2CN(C(=O)C(C)(C)C)[C@H](c3ccc(-n4ccnc4)cc3)C[C@@H]21 | -4.85%

Row | SMILES | inhibition
47 | O=C(NCc1ccncc1)c1ccc(NS(=O)(=O)c2cccc([N+](=O)[O-])c2)cc1 | -13.3%
48 | CCOc1ccc(Nc2nc(Cl)nc(N3CCN(c4ccc(OC)cc4)CC3)n2)cc1 | 22.4%
49 | Cc1nnc(N/N=C/c2ccccn2)[nH]c1=O | 62% (active)
50 | CC1CCCN(C(=O)CN2C(=O)c3ccccc3S2(=O)=O)C1 (stereo not given) | -95%
51 | CCCN1CCn2c3c(c4cc(Br)ccc42)CCCC31 (stereo not given) | -52.1%
52 | CC(C)C1CC2=C(C(=O)OC(C)(C)O2)C(c2ccc(F)cc2)O1 (stereo not given) | 4.49%
53 | O=C(Nc1cccc(-c2cccc(Cl)c2)c1)C1CCN(C2CCC2)CC1 | 53.2% (active)
54 | CC1(C(=O)NS(=O)(=O)c2ccc(C#N)cc2)CCN1C(=O)CC1CCCC1 (stereo not given) | 11.7%
55 | COC(=O)c1ccc(CN2C(=O)C(Cc3ccccc3)ON=C2c2ncccc2C)o1 (stereo not given) | 3.64%
56 | O=C(NC1=CC(=O)c2ccccc2C1=O)c1ccccc1 | 106% (active)
57 | CCC(=O)N1CCC(C)(C(=O)Nc2cc(OC)c(OC)c(OC)c2)C1 (stereo not given) | -5.88%
58 | Nc1nc(CSc2nnnn2-c2ccccc2)nc(Nc2ccccc2)n1 | 6.46%
59 | COCc1cc(=O)n2[nH]c(C)c(-c3ccccc3)c2n1 | 2.19%
60 | Nc1cc(=O)c2[nH]cnc2[nH]1 | -0.63%
61 | CC(C)(C)OC(=O)C[C@H]1C/C=C\C[C@@H](CC(=O)N[C@H](CO)Cc2ccccc2)C(=O)NC[C@@H](c2ccccc2)OC1=O | -1.52%
62 | Cc1[nH]c(=O)c(C(=O)/C=C/c2ccccc2)c2c1CCCC2 | 102% (active)
63 | O=C(NCc1ccc(F)cc1)c1cc(C2CCCCN2C(=O)c2cccs2)on1 (stereo not given) | 12.7%
64 | COc1cccc(-c2ccc3c(c2)N(Cc2ccccc2OC)C(=O)C(C)S3)c1 (stereo not given) | -0.98%
65 | Cc1noc(C)c1C(=O)N1CCC1(C)C(=O)NS(=O)(=O)c1ccc(C#N)cc1 (stereo not given) | -15.2%
66 | CCN1CCN(c2nc(Nc3cc(OC)ccc3OC)nc(Nc3cc(OC)ccc3OC)n2)CC1 | 52.3% (active)
67 | CC(Oc1cc2oc(=O)c3c(c2cc1Cl)CCCC3)C(=O)NCc1ccncc1 (stereo not given) | 3.42%
68 | COc1ccc(C(C)(NC(C)=O)c2nc(-c3ccc(S(C)(=O)=O)cc3)cs2)cc1 (stereo not given) | 7.41%
69 | O=C(NN=Cc1ccc2c(c1)CCC2)c1ccccc1O | -215%

Row | SMILES | inhibition
70 | Cc1ccc(CS(=O)(=O)c2ncc(Cl)c(C(=O)Nc3nnc(C)s3)n2)cc1 | 98.9% (active)
71 | O=C(Nc1cccc([N+](=O)[O-])c1)N1CCc2ccccc2C1 | -236%
72 | CC(=O)Nc1ccc(-c2csc(NC(=O)Nc3ccccc3)n2)cc1 | 102% (active)
73 | COc1ccc(-c2csc3ncnc(N4CCN(S(=O)(=O)c5ccccc5C#N)CC4)c23)cc1 | 33.6%
74 | COc1cc(CNc2ncnc3c2ncn3[C@H]2CN(Cc3cccs3)C[C@@H](CO)O2)cc(OC)c1OC | 10.1%
75 | CC(C)(C)c1ccc(S(=O)(=O)NC(=O)C2(C)CCN2C(=O)CC2CC2)cc1 (stereo not given) | -3.67%
76 | CN(C)CCNC(=O)c1ccc(Cl)c2cc3ccccc3nc12 | 102% (active)
77 | COc1cccc(CNc2nc(NCc3ccccc3OC)nc3ccsc23)c1 | 30.7%
78 | N#CCCN(C(=O)COC(=O)C1CCN(c2ccc(C(F)(F)F)cn2)CC1)c1ccc(F)cc1 | -15.9%
79 | CN(Cc1cccs1)C(=O)CN1C(=O)c2ccccc2S1(=O)=O | -42.7%
80 | CN(Cc1ccccc1F)c1cc2c(c3c1ccn3C)C1CCC2O1 (stereo not given) | 33.1%
81 | O=C1NC(O)CCN1C1CC(O)C(CO)O1 (stereo not given) | 15.2%
82 | CCOC(=O)C1=C(CC)OC(N)=C(C#N)C1c1ccc(F)cc1F (stereo not given) | 8.52%
83 | COc1cccc(-n2c(=S)[nH]c3c(oc4ccccc43)c2=O)c1 | -22.9%
84 | COc1cc(C=C(OC(C)=O)c2ccc3c(c2)OCO3)cc(OC)c1OC | 7.01%
85 | CSc1nc2ccc(S(=O)(=O)N3CCc4ccccc43)cc2s1 | 52.1% (active)
86 | Cc1cc(C)cc(Oc2nc3c(C)cccn3c(=O)c2/C=C(\C#N)C(=O)NC2CCS(=O)(=O)C2)c1 (stereo not given) | 61.6% (active)
87 | CN[C@H](C(=O)NC[C@H]1O[C@@H](n2cnc3c(N)ncnc32)[C@H](O)[C@@H]1O)[C@@H](C)OCc1ccccc1 | -6.23%
88 | COc1cccc(CN2CCC(C(=O)NC(c3ccc4c(c3)OCO4)c3ccccn3)CC2)c1 (stereo not given) | -0.88%
89 | Cc1ccccc1-c1n[nH]c(=S)n1/N=C/c1ccc(-c2ccccc2Br)o1 | 13.5%
90 | Cc1cccc(NC(=O)c2ccc(S(=O)(=O)N(C)CC3CCCO3)cc2)c1C (stereo not given) | 4.42%
